Reference: PubChem BioAssay AID488969 (Vanderbilt High Throughput Screening Facility, 2010)
The full ranking holds about 110,000 compounds; the median of “z-score” is about -0.1, and the highest 2% start at about 2. Only a selection was taken, and the highest values are over-represented in it overall. Active and inactive are the calls of the source.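 The calls were made as follows: active = z-score in the third read window above 3 or below -3; inactive = the rest.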

These compounds were tested against Metabotropic glutamate receptor 8 (Rattus norvegicus) (UniProt P70579) (assay: rat mGluR8 modulators via GIRK flux, primary screen, cell-based, thallium flux, HTS (AID 488969)). Settings: HEK293 rat mGluR8, GIRK (G protein-gated inwardly rectifying potassium channel) thallium flux, FluoZin2; at 10 µM; stronger effect = higher value; submaximal glutamate (EC20) added with thallium.
Chain of Metabotropic glutamate receptor 8 (Rattus norvegicus) (P70579 whole entry, looked up): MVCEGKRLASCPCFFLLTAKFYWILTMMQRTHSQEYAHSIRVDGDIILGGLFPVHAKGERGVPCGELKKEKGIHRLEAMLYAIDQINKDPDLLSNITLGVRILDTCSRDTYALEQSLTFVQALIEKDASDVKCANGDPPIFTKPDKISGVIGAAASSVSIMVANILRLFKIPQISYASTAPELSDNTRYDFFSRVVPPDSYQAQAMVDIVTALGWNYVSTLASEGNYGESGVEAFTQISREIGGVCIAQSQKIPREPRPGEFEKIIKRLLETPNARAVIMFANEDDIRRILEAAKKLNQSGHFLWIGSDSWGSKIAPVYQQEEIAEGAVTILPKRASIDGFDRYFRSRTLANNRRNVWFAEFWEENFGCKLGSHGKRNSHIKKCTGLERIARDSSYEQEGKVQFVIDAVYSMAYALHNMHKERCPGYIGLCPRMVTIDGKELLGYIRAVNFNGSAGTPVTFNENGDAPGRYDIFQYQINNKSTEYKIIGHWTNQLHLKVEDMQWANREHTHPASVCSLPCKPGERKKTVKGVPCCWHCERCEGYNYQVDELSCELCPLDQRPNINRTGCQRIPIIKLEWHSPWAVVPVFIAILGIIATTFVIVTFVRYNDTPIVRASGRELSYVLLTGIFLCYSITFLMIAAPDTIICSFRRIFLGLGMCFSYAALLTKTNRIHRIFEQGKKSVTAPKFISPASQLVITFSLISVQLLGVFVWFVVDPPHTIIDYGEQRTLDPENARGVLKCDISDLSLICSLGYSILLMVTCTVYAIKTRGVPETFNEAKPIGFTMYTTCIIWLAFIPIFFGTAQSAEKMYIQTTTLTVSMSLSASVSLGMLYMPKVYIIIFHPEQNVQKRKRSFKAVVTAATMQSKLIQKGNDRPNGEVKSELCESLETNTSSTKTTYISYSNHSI

**Q.** `CN(C)C(=O)CN(c1ccc(F)c(Cl)c1)S(C)(=O)=O` was tested. Which z-score did it give?
**A.** The z-score was 0.00105.

**Q.** `c1nc(N2CCC3(CC2)OCCO3)c2c3c(sc2n1)CCCC3` was tested. Which z-score did it give?
**A.** The z-score was -1.04.

**Q.** `c1csc(-c2nnc(NC3CCCCC3)c3ccccc23)c1` was tested. Which z-score did it give?
**A.** Its z-score is -1.27.

**Q.** With `CSC1=N/C(=C\c2ccc(C)cc2)C(=O)S1` as the compound, how does the z-score read?
**A.** Its z-score is -0.344.

**Q.** For `Cc1cc(=O)n2[nH]c(-c3ccccc3Cl)cc2n1`, which z-score is on record?
**A.** Its z-score is -0.0492.

**Q.** Which z-score does the source give for `CNC(=S)N(Cc1ccc2c(c1)OCO2)C1CC(=O)N(c2ccc(F)cc2)C1=O` (stereo unspecified) here?
**A.** Its z-score is 0.0865.

**Q.** Which z-score does the source give for `CC(C)C(=O)NC(=S)NCC(=O)c1ccccc1` here?
**A.** The z-score was -0.37.

**Q.** With `CN(CC(=O)Nc1ccccc1Br)Cc1nc2ccccc2c(=O)[nH]1` as the compound, how does the z-score read?
**A.** The z-score was 0.733.

**Q.** For `COc1ccc(Cn2c(O)c(C=Nc3ccc(OC)cc3)c3ccccc3c2=O)cc1`, which z-score is on record?
**A.** Its z-score is -0.178.

**Q.** `O=C(CSc1ncnc2ccccc12)N1CCN(c2ccccc2)CC1` was tested. Which z-score did it give?
**A.** The z-score was -0.0217.

**Q.** `CCCCCC(=O)NC(=S)Nc1ccc(N2CCCCC2)c(Cl)c1` was tested. Which z-score did it give?
**A.** Its z-score is -0.183.

**Q.** How did the z-score turn out when `CCOC(=O)C1=C(CC)Nc2ccccc2N=C1NC(=O)Nc1ccc(Cl)c(Cl)c1` was run?
**A.** Its z-score is 5.4 (active).

**Q.** With `COc1ccc(CC(=O)NCCc2ccc(S(N)(=O)=O)cc2)cc1` as the compound, how does the z-score read?
**A.** Its z-score is 0.445.

**Q.** With `Cc1cc(N2CCOCC2)nc2ccc(NC(=O)CCC(=O)N3CCCC(C)C3)cc12` (stereo unspecified) as the compound, how does the z-score read?
**A.** The z-score was 2.7.

**Q.** How did the z-score turn out when `O=C(CN1CCNCC1)Nc1ccc(Oc2ccccc2)cc1` was run?
**A.** Its z-score is 2.35.

**Q.** Which z-score does the source give for `CC(C)NC(=S)Nc1cccc2cnccc12` here?
**A.** Its z-score is -0.271.

**Q.** How did the z-score turn out when `O=C(NN=C1C2CC3CC(C2)CC1C3)c1cccs1` was run?
**A.** Its z-score is 0.589.

**Q.** With `O=C(NCc1ccccn1)c1ccc(CNS(=O)(=O)c2ccc(F)cc2)cc1` as the compound, how does the z-score read?
**A.** The z-score was -0.111.

**Q.** For `CCOCC(=O)Nc1nc(-c2ccccc2)c(CC)s1`, which z-score is on record?
**A.** The z-score was -0.107.

**Q.** `Cc1cc(C)nc(SCC(=O)c2c(N)n(C)c(=O)n(C)c2=O)n1` was tested. Which z-score did it give?
**A.** Its z-score is -0.282.

**Q.** For `COc1ccc(S(=O)(=O)N(C(C)=O)c2ccc(OC(C)=O)c3ccccc23)cc1[N+](=O)[O-]`, which z-score is on record?
**A.** The z-score was -0.812.

**Q.** With `Cc1cc(C)n(-c2nncn2NC(=O)c2ccc(Cl)cc2O)n1` as the compound, how does the z-score read?
**A.** Its z-score is 2.24.

**Q.** Which z-score does the source give for `CCCCCCCCCCn1c2c(c(=N)c3c1CCC3)CCC2` here?
**A.** Its z-score is 0.554.

**Q.** With `C=CCNC(=S)Nc1sc2c(c1C(=O)OCC)CC(C(C)C)OC2` (stereo unspecified) as the compound, how does the z-score read?
**A.** Its z-score is 8.63 (active).

**Q.** With `CC(C)(C)NC(=O)C(=O)NNC(=O)c1ccccc1` as the compound, how does the z-score read?
**A.** Its z-score is 1.57.

**Q.** Which z-score does the source give for `CCCSc1nc2sc3c(c2c(=O)[nH]1)CCN(Cc1ccccc1)C3` here?
**A.** The z-score was 3.04 (active).

**Q.** For `COc1cc(NC(=O)c2cccnc2Sc2ccc(Cl)cc2)cc(OC)c1OC`, which z-score is on record?
**A.** Its z-score is -0.134.

**Q.** For `Cc1c(C(=S)Nc2ccccc2)cnn1-c1ccccc1`, which z-score is on record?
**A.** Its z-score is -0.398.

**Q.** For `Cc1ccc(Oc2ncc(CN3CC(C)OC(C)C3)s2)cc1` (stereo unspecified), which z-score is on record?
**A.** Its z-score is -0.107.

**Q.** Which z-score does the source give for `Cc1ccc(C2c3c(oc4ccccc4c3=O)C(=O)N2CCCN2CCOCC2)o1` (stereo unspecified) here?
**A.** The z-score was 0.634.

**Q.** How did the z-score turn out when `Cc1ccc(C)c(-n2c(SCC(N)=O)nnc2-c2ccccn2)c1` was run?
**A.** The z-score was -0.142.

**Q.** Which z-score does the source give for `COc1cc(NS(=O)(=O)c2cc(C)ccc2OC)c(OC)cc1Cl` here?
**A.** Its z-score is 0.494.

**Q.** For `COc1ccc(S(=O)(=O)N(CCc2ccccc2)CC(=O)O)cc1`, which z-score is on record?
**A.** The z-score was 2.73.

**Q.** `CC(C)(C)c1ccc(S(=O)(=O)NCC(=O)N2CCN(C(=O)c3ccco3)CC2)cc1` was tested. Which z-score did it give?
**A.** The z-score was -0.0781.

**Q.** `O=C(CCn1c(=S)[nH]c2ccccc2c1=O)NCC1CCCO1` (stereo unspecified) was tested. Which z-score did it give?
**A.** Its z-score is -0.275.

**Q.** How did the z-score turn out when `Brc1ccc(-c2cn3c(n2)CCc2ccc4cccnc4c2-3)cc1` was run?
**A.** Its z-score is 0.098.

**Q.** How did the z-score turn out when `CN1CCOCCOCCN(C)C(=O)N2CCOCCOCCN(CCOCC2)C1=O` was run?
**A.** The z-score was 1.25.

**Q.** How did the z-score turn out when `CC1CCCCN1CCNC(=O)c1ccc2c(=O)n(CCc3ccccc3)c(=O)[nH]c2c1` (stereo unspecified) was run?
**A.** The z-score was 0.188.

**Q.** `O=C(NCc1ccco1)c1cccc(S(=O)(=O)N2CCc3ccccc32)c1` was tested. Which z-score did it give?
**A.** Its z-score is -0.341.

**Q.** `Cc1cc(C(=O)N2CCN(CCc3ccccc3)CC2)no1` was tested. Which z-score did it give?
**A.** The z-score was 8.2 (active).

**Q.** For `O=C(Nc1ccc2c(c1)OCO2)N1CCN(c2ccccc2Cl)CC1`, which z-score is on record?
**A.** The z-score was -0.291.

**Q.** Which z-score does the source give for `Cc1ccc(-n2c(SCC(N)=O)nc3c(c2=O)C2(CCCC2)Cc2ccccc2-3)cc1` here?
**A.** The z-score was -0.348.

**Q.** With `CCc1nc2ccccc2n1Cc1ccccc1OC` as the compound, how does the z-score read?
**A.** The z-score was -0.822.

**Q.** Which z-score does the source give for `O=C(COc1ccccc1)NC(=S)Nc1cccc([N+](=O)[O-])c1` here?
**A.** The z-score was 11.8 (active).

**Q.** How did the z-score turn out when `Cc1nn(C)c(C)c1CN(C)C(=O)c1cc2n(n1)C(C(F)(F)F)CC(c1cccs1)N2` (stereo unspecified) was run?
**A.** The z-score was 0.0534.

**Q.** For `Cc1cc(C)n(C(=O)c2ccc(C)c(F)c2F)n1`, which z-score is on record?
**A.** The z-score was -0.238.

**Q.** With `CC(=O)/C(=N\Nc1ccccc1)Sc1nnc(-c2ccccc2)n1-c1ccccc1` as the compound, how does the z-score read?
**A.** The z-score was -0.24.

**Q.** `O=C(NCCCN1CCCC1)c1ccc(CSCc2cccc(Cl)c2)o1` was tested. Which z-score did it give?
**A.** Its z-score is 3.42 (active).

**Q.** Which z-score does the source give for `CCCCCCn1ccc(=N)cc1` here?
**A.** The z-score was 0.937.

**Q.** `O=C(NC(=S)NCCN1CCOCC1)c1ccccc1Br` was tested. Which z-score did it give?
**A.** The z-score was 0.00751.

**Q.** How did the z-score turn out when `CC1CN(C(=S)NC(=O)c2ccc([N+](=O)[O-])cc2)CC(C)O1` (stereo unspecified) was run?
**A.** Its z-score is 0.605.

**Q.** For `CCOc1ccc(S(=O)(=O)N2CCN(Cc3ccccc3)CC2)c2cccnc12`, which z-score is on record?
**A.** The z-score was 0.939.

**Q.** With `Cc1cc(-c2n[nH]c(=S)n2/N=C/c2ccc(C)s2)n[nH]1` as the compound, how does the z-score read?
**A.** The z-score was -0.0648.

**Q.** For `COc1ccc(Br)cc1CN1CCCCCCC1`, which z-score is on record?
**A.** The z-score was 0.169.

**Q.** `CC(Nc1nc(N2CCCCC2)nc2ccccc12)c1ccccc1` (stereo unspecified) was tested. Which z-score did it give?
**A.** Its z-score is -2.21.

**Q.** For `CCOc1ccc(C(C)=O)cc1N1C(=O)C2C3C=CC(C3)C2C1=O` (stereo unspecified), which z-score is on record?
**A.** Its z-score is -0.533.

**Q.** With `C=CCNC(=S)Nc1ccc(Br)cc1F` as the compound, how does the z-score read?
**A.** Its z-score is -0.377.

**Q.** For `CC(=O)c1ccc(N2Cc3ccccc3/C2=N\C(=O)Nc2ccccc2)cc1`, which z-score is on record?
**A.** Its z-score is -0.211.

**Q.** For `Cc1ccc(CNC(=O)C2C3C=CC4(CN(Cc5cccnc5)C(=O)C24)O3)cc1` (stereo unspecified), which z-score is on record?
**A.** The z-score was -0.0986.

**Q.** For `COc1cc(C)c(S(=O)(=O)Nc2ccc(CC(=O)O)cc2)cc1C`, which z-score is on record?
**A.** The z-score was 2.01.

**Q.** `O=C(/C=C/c1ccccc1)NC(NC(=S)Nc1cccc(O)c1)C(Cl)(Cl)Cl` (stereo unspecified) was tested. Which z-score did it give?
**A.** The z-score was 2.09.

**Q.** `CN(Cc1ccccc1)C(=S)NC(=O)C1CCCCC1` was tested. Which z-score did it give?
**A.** The z-score was 1.47.

**Q.** How did the z-score turn out when `N#C/C(=C(/O)C(Cl)c1ccccc1)c1nc2ccccc2s1` (stereo unspecified) was run?
**A.** Its z-score is -0.476.

**Q.** With `COc1ccc(-c2noc(CCC(=O)NC3CCN(Cc4ccccc4)CC3)n2)cc1` as the compound, how does the z-score read?
**A.** The z-score was 0.924.

**Q.** How did the z-score turn out when `COc1cccc(C(=O)OC2CCCN(C)C2)c1` (stereo unspecified) was run?
**A.** Its z-score is -0.125.

**Q.** How did the z-score turn out when `CCC(=O)Nc1nnc(SCc2ccc(F)cc2)s1` was run?
**A.** Its z-score is -0.00764.

**Q.** How did the z-score turn out when `O=C(NC(=S)Nc1ccc2c(c1)OCCO2)c1ccccc1` was run?
**A.** Its z-score is 2.12.

**Q.** `Cc1cc(-c2n[nH]c(=S)n2/N=C/c2cccc([N+](=O)[O-])c2)n[nH]1` was tested. Which z-score did it give?
**A.** The z-score was -0.221.

**Q.** For `O=c1c2cc(Br)ccc2[nH]c(=S)n1Cc1cccnc1`, which z-score is on record?
**A.** Its z-score is 1.87.

**Q.** How did the z-score turn out when `CCCOC(=O)NC(CC)COC(=O)Nc1cccc(C)c1C` (stereo unspecified) was run?
**A.** Its z-score is 3.15 (active).

**Q.** `Cc1[nH]c(=O)[nH]c(=O)c1NC(=O)c1sc2nc3c(C)cccc3cc2c1N` was tested. Which z-score did it give?
**A.** The z-score was -0.256.

**Q.** How did the z-score turn out when `COC(=O)Nc1c(-c2ccccc2)nc2ccccn12` was run?
**A.** The z-score was -0.126.

**Q.** `Cc1cc(C)nc(-n2nc(C)cc2Nc2ccccc2)n1` was tested. Which z-score did it give?
**A.** The z-score was -0.115.

**Q.** How did the z-score turn out when `Cc1ccc(Cl)cc1NC(=S)NCc1cccn1C` was run?
**A.** Its z-score is 6.81 (active).

**Q.** With `Cc1ccc(-c2noc(CCC(=O)NCC3CCN(Cc4cccc(C)c4)CC3)n2)cc1` as the compound, how does the z-score read?
**A.** Its z-score is 2.64.

**Q.** Which z-score does the source give for `Cc1c(NC(=S)NC(NC(=O)CC(C)C)C(Cl)(Cl)Cl)c(=O)n(-c2ccccc2)n1C` (stereo unspecified) here?
**A.** The z-score was 2.53.
